About 500 (1.3%) of roughly 39,000 compounds were called active. Only a selection was taken, and actives are over-represented in it overall.
test system: S. aureus RN4220; test: growth inhibition call (relative growth <= 0.2); conditions: 50 µM

Structure (SMILES) | growth inhibition call
C[C@H](CO)N1C[C@H](C)[C@@H](CN(C)C(=O)CCN2CCCCC2)Oc2ncc(C#CCN(C)C)cc2C1=O | inactive
Cc1ccc(S(=O)(=O)Nc2ccc3c(c2)C(=O)N([C@@H](C)CO)C[C@H](C)[C@@H](CN(C)Cc2ccc(C(F)(F)F)cc2)OCCCC[C@H](C)O3)cc1 | inactive
Nc1nc(/C(=N/O)C(=O)N[C@@H]2C(=O)N3C(C(=O)O)=C(/C=C4\CCN([C@@H]5CCNC5)C4=O)CS[C@H]23)ns1 | inactive
CN(C)c1cc(NC(=O)CNC(C)(C)C)c(O)c2c1C[C@H]1C[C@H]3[C@H](N(C)C)C(=O)[C@@H](C(N)=O)C(=O)[C@@]3(O)C(=O)[C@H]1C2=O | inactive
CO[C@H](CN(C)C(=O)C1CCOCC1)[C@@H](C)CN(C(=O)Nc1ccc(C(F)(F)F)cc1)[C@@H](C)CO | active
CCOC(=O)c1ccc(N2NC(=O)/C(=C/c3ccc([N+](=O)[O-])o3)C2=O)cc1 | inactive
COc1ccc(/C=C/CN2CCC(C(=O)N[C@@H](c3ccc(F)cc3)c3ccc4ccccc4n3)CC2)cc1 | inactive
COc1cccc(C(=O)Nc2ccc3c(c2)C(=O)N(C)[C@@H]2CC[C@H](CC(=O)NCC4CC4)O[C@@H]2CO3)c1 | inactive
CC(C)c1ccccc1Cc1cc(C(=O)Nc2ccc(S(=O)(=O)c3ccccc3C(C)(C)C)cc2)c(O)c(O)c1O | inactive
Cc1ccc(S(=O)(=O)Nc2cccc3c2O[C@H](CN(C)C(=O)Nc2cccc4ccccc24)[C@@H](C)CN([C@@H](C)CO)C3=O)cc1 | inactive
COc1ccc(CN(C)C[C@H]2OCCCC[C@H](C)Oc3ccc(NC(=O)c4ccccc4)cc3C(=O)N([C@@H](C)CO)C[C@@H]2C)cc1 | inactive
C[C@@H]1CN([C@@H](C)CO)C(=O)Cc2cc(NC(=O)Cn3cnnn3)ccc2O[C@H]1CN(C)S(=O)(=O)c1ccc(Cl)cc1 | inactive
Cc1ccc(S(=O)(=O)N2CCN(CC(=O)N/N=C/c3ccccn3)CC2)cc1 | inactive
C[C@@H]1CN([C@@H](C)CO)C(=O)c2cccc(NC(=O)Nc3ccc(C(F)(F)F)cc3)c2O[C@@H]1CN(C)C(=O)Nc1ccccc1 | active
C[C@@H]1CCCCO[C@@H](CN(C)CC2CC2)[C@H](C)CN([C@@H](C)CO)C(=O)c2cc(NC(=O)Nc3ccc(C(F)(F)F)cc3)ccc2O1 | inactive
N[C@H]1CCN(c2nc3c(cc2F)c(=O)c(C(=O)O)cn3-c2ccc(F)cc2F)C1 | active
S=c1[nH]cc(-c2ccccc2)[nH]1 | active
CC(=O)Oc1ccccc1C(=O)Nc1ccccc1 | inactive
CN1C(=O)c2cc(NC(=O)Nc3ccccc3F)ccc2OC[C@H]2O[C@@H](CC(=O)NCc3ccc(-c4ccccc4)cc3)CC[C@H]21 | inactive
C[C@H]1CN([C@@H](C)CO)C(=O)CCCn2nncc2CO[C@@H]1CN(C)S(=O)(=O)c1ccc2c(c1)OCCCO2 | inactive
